What all share (design): scale not given: direction of the effect not stated beside the values
Assay [1] concerns the target Protein translocase subunit SecA (Escherichia coli (strain K12)) (UniProt P10408). As to the kind of experiment: Assay to Identify E. coli SecA ATPase Inhibitors. The class given is functional. The settings on record: 30 µM.
In assay [2] the target is T1, Ubiquitin-activating enzyme e1, putative (Leishmania donovani (strain BPK282A1)) (UniProt E9BSI1).
T1 sequence (whole entry): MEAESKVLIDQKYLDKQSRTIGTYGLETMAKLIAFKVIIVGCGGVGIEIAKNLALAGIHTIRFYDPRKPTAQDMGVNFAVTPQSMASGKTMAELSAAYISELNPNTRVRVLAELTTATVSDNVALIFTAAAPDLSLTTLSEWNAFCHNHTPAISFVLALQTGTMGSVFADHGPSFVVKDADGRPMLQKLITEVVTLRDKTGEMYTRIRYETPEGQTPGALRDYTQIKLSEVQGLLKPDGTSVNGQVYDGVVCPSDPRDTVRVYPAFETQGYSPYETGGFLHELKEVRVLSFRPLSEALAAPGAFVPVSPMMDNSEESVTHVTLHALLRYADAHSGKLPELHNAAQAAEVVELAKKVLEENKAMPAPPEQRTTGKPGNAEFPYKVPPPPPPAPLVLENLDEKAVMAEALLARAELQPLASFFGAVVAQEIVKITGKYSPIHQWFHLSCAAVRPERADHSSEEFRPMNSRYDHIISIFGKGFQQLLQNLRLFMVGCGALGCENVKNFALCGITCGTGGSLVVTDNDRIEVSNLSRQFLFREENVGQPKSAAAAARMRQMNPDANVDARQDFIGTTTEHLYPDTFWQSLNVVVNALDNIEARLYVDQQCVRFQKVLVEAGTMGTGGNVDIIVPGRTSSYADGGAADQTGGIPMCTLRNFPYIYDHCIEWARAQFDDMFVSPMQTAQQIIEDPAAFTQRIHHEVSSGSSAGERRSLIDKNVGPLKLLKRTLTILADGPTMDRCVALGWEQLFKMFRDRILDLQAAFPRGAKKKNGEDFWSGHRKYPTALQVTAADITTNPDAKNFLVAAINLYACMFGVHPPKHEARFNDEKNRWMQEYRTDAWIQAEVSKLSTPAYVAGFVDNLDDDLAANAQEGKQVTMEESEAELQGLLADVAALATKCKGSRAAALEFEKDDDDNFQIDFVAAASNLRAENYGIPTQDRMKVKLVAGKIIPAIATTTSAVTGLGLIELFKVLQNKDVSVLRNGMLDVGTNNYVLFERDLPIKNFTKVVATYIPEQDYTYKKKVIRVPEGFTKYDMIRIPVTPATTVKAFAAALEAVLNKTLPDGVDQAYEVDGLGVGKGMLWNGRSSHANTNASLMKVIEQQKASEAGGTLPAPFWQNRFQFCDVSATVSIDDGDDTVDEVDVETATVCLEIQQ
As to the kind of experiment: Leishmania donovani Ubiquitin Activating Enzyme (LdE1). The class given is functional. The following applies: 30 µM.

Assay [3] concerns the target T2, Aspartate--tRNA(Asp/Asn) ligase (Mycobacterium tuberculosis (strain ATCC 25618 / H37Rv)) (UniProt P9WFW3). Further: in the data most compounds retested in dose-response had high values.
T2 sequence (whole entry): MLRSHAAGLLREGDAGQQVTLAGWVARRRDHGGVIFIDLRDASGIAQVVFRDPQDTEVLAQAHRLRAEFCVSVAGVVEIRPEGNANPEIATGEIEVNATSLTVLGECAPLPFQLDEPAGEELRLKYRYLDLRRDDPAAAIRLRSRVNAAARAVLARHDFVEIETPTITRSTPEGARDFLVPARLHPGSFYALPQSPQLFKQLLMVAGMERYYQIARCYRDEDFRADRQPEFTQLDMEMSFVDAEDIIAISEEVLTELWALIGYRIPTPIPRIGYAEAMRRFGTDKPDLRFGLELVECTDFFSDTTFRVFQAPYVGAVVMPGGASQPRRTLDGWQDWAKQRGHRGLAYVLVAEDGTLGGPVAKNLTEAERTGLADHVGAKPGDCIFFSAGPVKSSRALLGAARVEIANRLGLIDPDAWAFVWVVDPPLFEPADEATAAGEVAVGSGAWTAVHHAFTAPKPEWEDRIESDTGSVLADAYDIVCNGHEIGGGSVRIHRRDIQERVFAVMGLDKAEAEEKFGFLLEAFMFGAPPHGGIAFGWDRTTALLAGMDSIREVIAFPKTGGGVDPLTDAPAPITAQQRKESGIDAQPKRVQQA
As to the kind of experiment: Assay for Asp RNA synthetase-1 from Mycobacterium tuberculosis. The class given is functional. The settings on record: 30 µM.

For assay [4], the target named is AMP-activated protein kinase, AMPK (Homo sapiens) (UniProt P54646+O43741+P54619+Q9UGJ0+Q9Y478+Q13131+Q9UGI9). As to the kind of experiment: AMP-dependent Kinase enzyme assay. An in vitro enzyme assay that detects ADP turnover that is directly proportional to AMPK activity. This uses naive AMPK that is activated during the assay with MK-8722. The class given is functional. The following applies: 30 µM.

Assay [5] addresses Sialic acid-binding Ig-like lectin 9 (Homo sapiens) (UniProt Q9Y336). Kind of assay: Hs-Siglec9 ALPHAscreen SOP 20170721. The following applies: 10 µM.
For another assay, the system named is Trypanosoma cruzi. As to the kind of experiment: Trypanosoma cruzi phosphomannomutase and mannose-1-phosphate guanylyltransferase assay. The class given is functional. The settings on record: 10 µM.
Assay [6] addresses T3, Arginase-2, mitochondrial (Homo sapiens) (UniProt P78540).
T3 sequence (whole entry): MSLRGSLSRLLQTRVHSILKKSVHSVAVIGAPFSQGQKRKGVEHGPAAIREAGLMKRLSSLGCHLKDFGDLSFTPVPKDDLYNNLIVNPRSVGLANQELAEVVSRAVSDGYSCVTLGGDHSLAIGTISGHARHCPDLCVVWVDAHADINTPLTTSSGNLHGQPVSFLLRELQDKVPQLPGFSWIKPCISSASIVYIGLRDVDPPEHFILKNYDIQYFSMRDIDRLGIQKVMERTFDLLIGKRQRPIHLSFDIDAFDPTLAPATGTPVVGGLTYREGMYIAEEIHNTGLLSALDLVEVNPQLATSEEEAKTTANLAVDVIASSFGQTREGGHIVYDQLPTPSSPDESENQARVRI
As to the kind of experiment: in vitro enzyme assay to detect the production of urea directly proportional to the activity of Arginase II. Further: in the data most compounds retested in dose-response had high values. The class given is functional. The settings on record: 33.3 µM.

Assay [7] concerns the target T4, Proteasome subunit beta (Trypanosoma cruzi) (UniProt O96673).
T4 sequence (whole entry): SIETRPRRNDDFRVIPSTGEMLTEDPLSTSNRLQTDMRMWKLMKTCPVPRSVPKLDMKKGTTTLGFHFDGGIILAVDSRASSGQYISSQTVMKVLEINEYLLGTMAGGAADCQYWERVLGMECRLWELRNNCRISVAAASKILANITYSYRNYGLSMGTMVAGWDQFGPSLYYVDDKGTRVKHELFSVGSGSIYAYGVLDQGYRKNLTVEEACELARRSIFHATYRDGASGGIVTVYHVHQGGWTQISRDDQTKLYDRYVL
As to the kind of experiment: Trypanosoma cruzi proteasome chymotrypsin-like activity (TcProtChymo) assay. Further: in the data most compounds retested in dose-response had high values. The class given is functional. The following applies: 9.37 µM.

A further assay is filed under the species Homo sapiens. As to the kind of experiment: To identify inhibition of the IFN signalling (Jak-Stat) pathway via expression of an eGFP reporter gene under the control of an IFN-stimulated response element (ISRE) containing MxA promoter. The class given is functional. The following applies: 30 µM. A general note: A reporter such as luciferase makes a cellular process visible.

Assay [8] concerns the target Shiga toxin 2 (Escherichia coli O157:H7) (UniProt P09385+P09386). Kind of assay: E. coli 0.157:H7 Shiga Toxin SOP - stx2 screening assay. The class given is functional. The following applies: 30 µM.
Assay [9] deals with T5, Tyrosyl-tRNA synthetase, putative (Trypanosoma cruzi (strain CL Brener)) (UniProt Q4DSP6).
T5 sequence (whole entry): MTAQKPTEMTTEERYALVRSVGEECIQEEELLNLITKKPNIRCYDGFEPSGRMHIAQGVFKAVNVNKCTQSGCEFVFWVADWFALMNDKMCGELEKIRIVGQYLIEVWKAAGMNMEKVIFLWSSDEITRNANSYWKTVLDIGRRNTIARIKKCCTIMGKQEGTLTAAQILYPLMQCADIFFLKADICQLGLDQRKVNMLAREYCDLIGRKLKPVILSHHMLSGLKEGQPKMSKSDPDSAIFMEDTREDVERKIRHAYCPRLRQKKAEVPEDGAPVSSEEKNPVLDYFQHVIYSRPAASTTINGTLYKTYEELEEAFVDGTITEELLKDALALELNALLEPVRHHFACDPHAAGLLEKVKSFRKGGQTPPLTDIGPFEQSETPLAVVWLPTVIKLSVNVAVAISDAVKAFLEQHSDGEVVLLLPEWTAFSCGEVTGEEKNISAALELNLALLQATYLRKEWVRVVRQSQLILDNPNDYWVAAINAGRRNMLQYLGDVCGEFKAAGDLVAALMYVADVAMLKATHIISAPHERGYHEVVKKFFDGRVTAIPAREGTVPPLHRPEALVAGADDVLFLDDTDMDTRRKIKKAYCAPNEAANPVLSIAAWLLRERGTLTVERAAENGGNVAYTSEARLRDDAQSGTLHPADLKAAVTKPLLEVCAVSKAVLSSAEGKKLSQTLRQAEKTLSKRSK
Kind of assay: Trypanosoma cruzi tyrosyl tRNA synthetase (TcYRS) _High Tyrosine SOP. Further: in the data most compounds retested in dose-response had high values. The class given is functional. The following applies: 30 µM.

Assay [10] concerns the target T5, Tyrosyl-tRNA synthetase, putative (Trypanosoma cruzi (strain CL Brener)). Kind of assay: Trypanosoma cruzi tyrosyl tRNA synthetase (TcYRS) SOP. The class given is functional. The settings on record: 30 µM.
Assay [11] has as its target Chromo domain-containing protein 1 (Saccharomyces cerevisiae (strain ATCC 204508 / S288c) (Baker's yeast)) (UniProt P32657). Kind of assay: ScCHD-1 Enzyme Inhibition Assay. Further: in the data most compounds retested in dose-response had high values. The class given is functional. The following applies: 30 µM.

For some assays here: Measured potencies and affinities stand elsewhere.

Protein translocase subunit SecA (Escherichia coli (strain K12)), sequence (P10408 whole entry): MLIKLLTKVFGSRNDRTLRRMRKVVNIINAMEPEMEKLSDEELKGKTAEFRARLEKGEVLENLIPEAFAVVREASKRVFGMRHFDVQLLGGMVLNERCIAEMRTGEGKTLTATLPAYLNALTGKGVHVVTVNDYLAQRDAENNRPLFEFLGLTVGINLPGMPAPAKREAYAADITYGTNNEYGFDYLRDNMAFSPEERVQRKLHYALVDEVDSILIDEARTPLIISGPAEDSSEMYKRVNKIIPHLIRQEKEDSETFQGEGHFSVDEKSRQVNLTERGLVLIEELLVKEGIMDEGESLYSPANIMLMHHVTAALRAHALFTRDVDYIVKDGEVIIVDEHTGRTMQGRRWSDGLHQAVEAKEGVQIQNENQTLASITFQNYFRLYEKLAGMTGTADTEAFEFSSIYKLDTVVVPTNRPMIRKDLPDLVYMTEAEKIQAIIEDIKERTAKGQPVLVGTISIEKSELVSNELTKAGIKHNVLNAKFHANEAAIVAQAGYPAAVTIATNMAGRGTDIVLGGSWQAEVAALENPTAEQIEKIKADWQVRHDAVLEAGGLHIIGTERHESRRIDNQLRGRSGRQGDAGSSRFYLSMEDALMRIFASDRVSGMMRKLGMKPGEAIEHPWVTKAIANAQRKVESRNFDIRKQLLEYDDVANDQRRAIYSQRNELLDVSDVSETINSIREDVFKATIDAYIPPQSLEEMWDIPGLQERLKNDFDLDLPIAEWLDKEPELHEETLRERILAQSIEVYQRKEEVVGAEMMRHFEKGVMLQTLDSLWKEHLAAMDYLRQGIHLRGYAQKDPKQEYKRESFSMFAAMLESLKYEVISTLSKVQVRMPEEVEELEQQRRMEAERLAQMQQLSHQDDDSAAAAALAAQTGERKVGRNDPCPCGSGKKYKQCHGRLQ
Chromo domain-containing protein 1 (Saccharomyces cerevisiae (strain ATCC 204508 / S288c) (Baker's yeast)), sequence (P32657 whole entry, the tested form may be a part): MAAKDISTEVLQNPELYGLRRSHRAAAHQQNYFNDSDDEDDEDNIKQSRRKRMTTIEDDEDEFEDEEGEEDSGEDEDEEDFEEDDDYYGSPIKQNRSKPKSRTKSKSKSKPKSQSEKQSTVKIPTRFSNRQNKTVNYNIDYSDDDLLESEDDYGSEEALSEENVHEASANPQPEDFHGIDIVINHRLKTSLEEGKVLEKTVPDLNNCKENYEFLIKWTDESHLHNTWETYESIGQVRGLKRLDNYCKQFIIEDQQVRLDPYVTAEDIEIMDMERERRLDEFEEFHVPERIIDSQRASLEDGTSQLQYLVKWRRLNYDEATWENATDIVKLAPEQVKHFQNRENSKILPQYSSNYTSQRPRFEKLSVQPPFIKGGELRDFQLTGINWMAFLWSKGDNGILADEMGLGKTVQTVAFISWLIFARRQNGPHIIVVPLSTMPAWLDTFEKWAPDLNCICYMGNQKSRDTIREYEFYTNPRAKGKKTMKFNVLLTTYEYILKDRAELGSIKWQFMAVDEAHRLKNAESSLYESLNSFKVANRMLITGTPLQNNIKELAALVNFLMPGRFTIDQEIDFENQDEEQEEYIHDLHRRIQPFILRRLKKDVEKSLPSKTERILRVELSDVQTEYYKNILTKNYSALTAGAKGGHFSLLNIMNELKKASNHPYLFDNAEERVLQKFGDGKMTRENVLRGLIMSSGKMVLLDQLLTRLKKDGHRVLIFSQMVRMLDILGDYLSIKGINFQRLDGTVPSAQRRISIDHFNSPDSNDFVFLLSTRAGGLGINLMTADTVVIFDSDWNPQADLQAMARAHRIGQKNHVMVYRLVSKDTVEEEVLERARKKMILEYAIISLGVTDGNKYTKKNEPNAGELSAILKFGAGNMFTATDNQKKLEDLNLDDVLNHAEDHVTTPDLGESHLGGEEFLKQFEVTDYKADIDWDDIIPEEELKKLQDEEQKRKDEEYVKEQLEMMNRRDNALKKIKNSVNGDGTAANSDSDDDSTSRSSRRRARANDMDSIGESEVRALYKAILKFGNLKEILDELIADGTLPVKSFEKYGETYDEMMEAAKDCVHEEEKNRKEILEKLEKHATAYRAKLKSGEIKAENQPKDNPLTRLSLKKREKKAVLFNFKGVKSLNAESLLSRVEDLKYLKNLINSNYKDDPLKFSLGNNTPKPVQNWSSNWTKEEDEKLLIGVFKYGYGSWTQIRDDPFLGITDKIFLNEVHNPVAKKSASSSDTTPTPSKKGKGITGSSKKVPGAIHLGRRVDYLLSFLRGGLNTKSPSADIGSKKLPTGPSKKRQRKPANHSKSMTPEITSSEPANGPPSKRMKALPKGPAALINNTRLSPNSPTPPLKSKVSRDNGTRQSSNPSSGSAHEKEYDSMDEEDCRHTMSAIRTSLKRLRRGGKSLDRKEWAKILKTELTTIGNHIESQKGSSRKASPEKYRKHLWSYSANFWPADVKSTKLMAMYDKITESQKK
Sialic acid-binding Ig-like lectin 9 (Homo sapiens), sequence (Q9Y336 whole entry): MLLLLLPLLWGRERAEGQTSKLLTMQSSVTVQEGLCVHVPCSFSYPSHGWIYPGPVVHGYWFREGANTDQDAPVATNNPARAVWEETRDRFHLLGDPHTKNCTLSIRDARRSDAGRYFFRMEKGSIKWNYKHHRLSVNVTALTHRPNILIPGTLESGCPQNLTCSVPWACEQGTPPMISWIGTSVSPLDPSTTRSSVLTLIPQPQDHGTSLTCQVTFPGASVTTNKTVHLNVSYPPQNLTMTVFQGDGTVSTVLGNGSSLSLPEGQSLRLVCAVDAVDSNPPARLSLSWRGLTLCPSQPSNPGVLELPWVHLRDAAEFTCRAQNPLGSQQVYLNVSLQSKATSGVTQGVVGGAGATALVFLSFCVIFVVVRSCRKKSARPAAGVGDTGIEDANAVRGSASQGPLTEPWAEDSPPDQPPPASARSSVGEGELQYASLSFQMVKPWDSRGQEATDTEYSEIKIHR

Take `O=C([C@H]1C[C@H]2OCC[C@H]2N(Cc2cccnc2)C1)N1CCCO1`: the Percent Effect is -1.59% in assay [1]; 10.8% in assay [2]; 5.55% in assay [3]; 3.09% in assay [4]; -7.38% in assay [5]; -0.489% in the assay with Trypanosoma cruzi. The Percent Effect in assay [6] is 20.1%; in assay [7], 27.7%; in the assay listed under Homo sapiens it was 14.1%; in assay [8] it was -7.24%; in assay [9] it was 13%; in assay [10], 15.4%. The Percent Effect in [11] was 3.21%.
In the case of `O=C(c1cscn1)N1CCN2C[C@H](OCc3cccnc3)C[C@H]2C1`, the Percent Effect was 4.53% in assay [1]; 16% in [2]; 2.54% in assay [3]; 2.68% in assay [4]; -10.9% in assay [5]; -9.05% with Trypanosoma cruzi. Moreover, the Percent Effect is 6.76% in assay [6]; 12.1% in [7]; 0.411% in the assay listed under Homo sapiens; -22.2% in assay [8]; 5.32% in assay [9]; 3.85% in assay [10]. In addition, in assay [11], the Percent Effect amounted to 1.28%.
For the molecule `CCOCC(O)CN1CCN(C(=O)Cc2ccc3c(c2)CCO3)CC1` (stereo not given), the Percent Effect in assay [1] is 1.74%; in assay [2] it was 10.5%; in [3] it was 0.3%; in assay [4] it was 2.16%; in assay [5] it was 5%; in the assay with Trypanosoma cruzi it was -3.76%. The Percent Effect was 6.51% in [6]; 21.4% in assay [7]; 19.4% in the assay listed under Homo sapiens; 30.7% in assay [8]; 3.43% in assay [9]; 12.2% in assay [10]. Moreover, in assay [11], the Percent Effect is -2.97%.
Consider `Cc1ccc(CC(=O)N2CCN(CC(O)c3ccccc3)CC2)cn1` (stereo not given), for which the Percent Effect in assay [1] was 1.4%; in [2], 5.26%; in [3], 1.83%; in [4], -2.25%; in assay [5], 3.56%; in the assay with Trypanosoma cruzi, 5.83%. Also, the Percent Effect was 5.75% in assay [6]; 1.5% in assay [7]; -4.04% in the assay filed under Homo sapiens; 2.79% in assay [8]; 5.39% in [9]; 17.1% in assay [10]. The Percent Effect in assay [11] is -5.71%.
As for `Cc1csc(CN2CCC[C@]3(C[C@H](Oc4ccccn4)CO3)C2)n1`, the Percent Effect in [1] was 0.108%; in assay [2], 16.4%; in [3], 2.42%; in [4] it was -0.448%; in assay [5], 1.76%; with Trypanosoma cruzi, 3.57%. Also, the Percent Effect was 2.4% in assay [6]; 3.85% in assay [7]; 21.9% in the assay listed under Homo sapiens; -19.3% in [8]; 3.12% in assay [9]; 21% in assay [10]. For the same molecule, the Percent Effect in assay [11] is -4.03%.

These data come from ChEMBL document CHEMBL3988442, “University of Dundee, Small-Polar-MMV Screening Library” (2021).
